Tau FP inhib = tau fibrillization inhibition (FP) | P10636 | hit rate 0.39% among 280,000 | K18 P301L tau heparin fibrillization, Alexa594 FP, 6 h | Potency, µM (doses to about 57.7 µM), for the others: at the highest dose activity, negative = inhibition, most hits filed as inhibitors; also: % is scaled to controls: 0 for no effect and ±100 for the full control effect; nearly all actives have a fitted effect of over 55% in size
Target sequence (P10636 561-689 P618L limits assumed): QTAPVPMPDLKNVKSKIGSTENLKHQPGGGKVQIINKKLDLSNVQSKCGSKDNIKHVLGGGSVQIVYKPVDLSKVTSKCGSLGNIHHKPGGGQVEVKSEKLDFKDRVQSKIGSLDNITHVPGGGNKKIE
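Human tau K18 […] P301L fragment, 15 uM unlabeled plus 0.24 uM Alexa 594-labeled tau (final), with compound and 20 uM heparin in 100 mM sodium acetate pH 7; 6 hr at 37 C, then Alexa 594 FP read.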
Tau fluor counter = counter-screen for tau fibril formation inhibitors; Potency, µM (doses to about 57.7 µM), for inactives: top-dose activity change, negative = decrease; hit rate 0.93% among 280,000; AID 1463; tau K18 P301L Alexa594 fluorescence, heparin fibrillization; also: % is scaled to controls: 0 for no effect and ±100 for the full control effect; nearly all actives have a fitted effect of over 55% in size
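Human tau K18 P301L (15 uM unlabeled, 0.24 uM Alexa 594-labeled) in 100 mM sodium acetate pH 7 with 20 uM heparin, 6 hr at 37 C. ThT 30 uM added, 1 hr ambient; Alexa 594 FP and total fluorescence read at 555/632 nm.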
Tau fibril ThT = tau fibrillization inhibition (ThT binding). AID 1460. P10636. recombinant tau K18 P301L, heparin-induced fibrillization, ThT fluorescence. hit rate 2.1% among 270,000. Potency, µM (doses to about 57.4 µM), for inactives: at the top dose activity, negative = inhibition, actives largely listed as inhibitors; also: % is scaled to controls: 0 for no effect and ±100 for the full control effect; nearly all actives have a fitted effect of over 55% in size
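ThT emission at 510 nm, taken 1 hr after adding 30 uM dye, quantifies aggregates formed when 20 uM heparin acts on human tau K18 P301L for 6 hr at 37 C.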
HTT aggregate = reduces HttQ103-GFP aggregates in PC12 cells. PC12 HttQ103-GFP aggregates, Acumen cytometry, 40 h. Potency, µM (top dose mostly 46.1 µM), for the others: at the highest dose activity change, negative = inhibition, actives largely listed as inhibitors. hit rate 1.1% among 220,000. AID 1688; also: % is scaled to controls: 0 for no effect and ±100 for the full control effect; nearly all actives have a fitted effect of over 60% in size
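PC12/HTTQ103-GFP, ecdysone-inducible; teb 100 nM; cpd qHTS titration; GFP aggregates read on laser cytometer, Ex 488/Em 500-530 nm.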
HTT ATP protect = protects HTT-Q103 PC12 cells, measured by ATP. hit rate 0.14% among 230,000. Potency, µM (top dose mostly 56.4 µM), without a hit: cytoprotection (ATP increase), most hits filed as activators. PC12 HTT-Q103 induced, cytoprotection, ATP luminescence, 40 h. AID 1471; also: % of control where 0% means no effect; nearly all actives have a fitted effect of over 45% in size
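PC12 cells stably carrying ecdysone-inducible Htt exon 1 (Q103)–GFP were induced with 100 nM tebufenozide (final) alongside library compounds in a dose series. Cytoprotection was scored as retained ATP by ATPlite luminescence.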
* marks the source's active call; other numbers are inactive results; ? = inconclusive; nt = no result given; [ ] = dose if it differs, or a comment. The list is not random: actives were taken first. Their share in the collection is about 3.7%. Calls follow the shape of the dose curve; as a rule, active = well fitted curve in the direction sought with a large enough effect; inconclusive = small, poorly fitted or top-dose-only effect, or another doubt; inactive = no such curve, though single readings can be large; an effect the other way counts as inactive or inconclusive. Potency is read from the fitted curve at half-maximal effect.

SMILES | Tau FP inhib | Tau fluor counter | Tau fibril ThT | HTT aggregate | HTT ATP protect
Cc1ccc(N2CC3=C(C2=O)C(c2ccc(Br)cc2)NC(=O)N3C)cc1 (stereo not given) | -5% | -17% | -7% | nt | nt
COc1ccc(C)cc1-n1c(C)cc(C=O)c1C | 0% | -6% | -4% | 0%[9.22 µM] | -20%
CC1=Nc2ccccc2/C1=C/c1nc(-c2ccc(C)s2)oc1O | 4% | 5µM*[quencher] | 2.8µM* | 28% | 8%[10 µM]
CCN(CC)S(=O)(=O)c1ccc(C(=O)N2CC(=O)Nc3ccc(F)cc3C2c2ccccc2)cc1 (stereo not given) | 1% | -12% | -5% | nt | nt
CCc1c(C)sc(NC(=O)c2cc(C(C)C)on2)c1C#N | -2% | -20% | -17% | -15% | 3%
N#CC(C#N)=C1NC2(CCCCC2)Cc2ccccc21 | -4% | -10% | -3% | -1%[9.22 µM] | 11%[10 µM]
CC(C)(C)N=C1SCC(C)(/C=N/O)S1 (stereo not given) | ? | -25% | 25µM* | 1% | -1%
CCN(CC)S(=O)(=O)c1ccc(NC(=O)Nc2cccc(C(F)(F)F)c2)cc1 | 7.9µM* | ? | -4% | 16µM* | -63%
COc1ccc(CCNC(=O)c2ccc3c(c2)CCN3S(=O)(=O)c2ccc(C)cc2)cc1OC | -1% | -24% | -4% | nt | nt
CC(O)CN(C)CC/C=C1/c2ccccc2CSc2ccccc21 (stereo not given) | 2% | -14% | -12% | 8.9µM* | 6%[10 µM]
C=CCNC(=O)N1CCc2nc(COc3ccccc3)c3c(c2C1)CO[C@@H](C)C3 | -1%[11.6 µM] | -9%[11.6 µM] | -5%[11.5 µM] | nt | -25%[10 µM]
O=C1/C(=C/c2ccncc2)SC(=S)N1Cc1ccccc1 | -1% | -24% | ? | 10%[9.22 µM] | -14%[10 µM]
Cc1cc(/C=C2/SC(=S)N(c3ccc([N+](=O)[O-])cc3)C2=O)c(C)n1-c1cccnc1 | 2% | -24% | ? | 4µM* | nt
Nc1[nH]n(-c2ccccc2)c(=O)c1N=Nc1ccc2c(c1)OCCO2 | -12% | 11µM*[quencher] | 6.3µM* | -6% | -109%
COc1ccc(N(Cc2cccs2)C(=O)c2ccc(Br)o2)cc1 | -2% | -15% | -13% | nt | nt
COc1cc(CN2CCCC(C(=O)c3ccc4c5c(cccc35)CC4)C2)cc(OC)c1O (stereo not given) | ? | ? | 28µM* | -3%[9.22 µM] | 15%[10 µM]
CCc1cc(-c2n[nH]c(C)c2Oc2ccc(C(C)C)cc2)c(O)cc1O | ? | 7.1µM*[quencher] | 28µM* | -17% | -26%
CO/N=C/c1ccc(N2CCN(C(=O)c3cccc(C(F)(F)F)c3)CC2)c([N+](=O)[O-])c1 | ? | -22% | ? | ? | 12%[10 µM]
CC(C)S | nt | nt | nt | nt | -4%
O=C(NNc1nc(-c2ccccc2)cs1)c1ccco1 | ? | ? | 11µM* | -3% | 15%[0.074 µM]
O=C(Nc1cccc(Cl)c1)c1ccc(F)c(S(=O)(=O)NCc2ccc3c(c2)OCO3)c1 | ? | 16µM*[quencher] | -14% | -22% | nt
CC(=O)N1CCN(c2ccc(NCc3cccs3)cc2)CC1 | ? | -30% | 28µM* | -12% | -23%
O=C1C(c2ccc(F)cc2)N(CCc2ccccc2)C(=O)CN1C1CCCCCC1 (stereo not given) | 1% | -2% | -3% | nt | nt
CNc1ccc(/C=C2\CSc3ccccc3C2=O)cc1[N+](=O)[O-] | -1% | 14% | 2.5µM* | 9% | 19%[10 µM]
CCCCC(=O)OC1=C(C(=O)c2ccccc2)N(C)S(=O)(=O)c2ccccc21 | 12% | -23% | 14µM* | nt | nt
SMILES | Tau FP inhib | Tau fluor counter | Tau fibril ThT | HTT aggregate | HTT ATP protect
CCCCc1nc2c(c3c1C[C@H](C)OC3)CN(S(=O)(=O)c1c(C)noc1C)CC2 | 0%[11.6 µM] | -7%[11.6 µM] | -5%[11.5 µM] | nt | -4%[10 µM]
COCc1ccc([C@@H]2C[C@H]3CN(Cc4ccccc4C)C(=O)[C@]34CCCN24)o1 | -6% | 0% | -16% | 4.5µM* | -147%
COc1ccc(OC)c(C2CC(=O)N3CN(c4ccccc4)CSC3=C2C#N)c1 (stereo not given) | 16µM* | ? | 28µM* | 9% | -23%
CC1=C(C#N)C(NC(=O)C2CC2)(C(F)(F)F)C(=O)N1 (stereo not given) | 4% | -2% | 0% | 0.32µM* | -55%[10 µM]
COc1cccc(CNC(=O)CN2C(=O)N(c3cc(C)ccc3C)S(=O)(=O)c3ccccc32)c1OC | -5% | -15% | 4% | nt | nt
CCSc1ncc(/C=N/Nc2ccccc2)n1C | ? | ? | 4.5µM* | -21% | 26%[10 µM]
O=C1CCCCC2CCCCN12 (stereo not given) | 0%[126 µM] | -8%[126 µM] | -9%[126 µM] | nt | nt
Cc1ccc2nc3sc(C(=O)N4CCOCC4)c(N)c3cc2c1 | 5% | -11% | -17% | 11% | -123%
Cc1ccc2scc(N3CCN(c4cccc(C(F)(F)F)c4)CC3)c(=O)c2c1 | 0% | -4% | ? | nt | nt
COc1ccc(-c2csc(Nc3ccc(C)cn3)n2)cc1OC | 11% | ? | 13µM* | -1%[9.22 µM] | 1%[10 µM]
CCn1c(O)c(/C=N/N=C/c2ccc(OC)cc2)c2cc(C3=NNC(=O)CC3)ccc21 | 0% | -3% | nt | -19%[9.22 µM] | 1%[10 µM]
Cc1cc(C)cc(NC(=O)Nc2ccc3c(c2)N(C)C(=O)CS3)c1 | ? | 11µM*[quencher] | -12% | ? | -4%
CCOC(=O)Cc1csc(SCn2nnc3ccccc3c2=O)n1 | 5% | -8% | -11% | -17% | 13%[10 µM]
CCSc1ncc(/C=N/Nc2ccc(Cl)cc2)n1C | -15% | 6.3µM*[quencher] | 7.9µM* | ? | -51%
NS(=O)(=O)c1ccc(N=Nc2c(O)c(C(=O)O)cc3ccccc23)cc1 | ? | ? | 5µM* | -8%[9.22 µM] | -15%[10 µM]
O=[N+]([O-])c1ccc(/C=C/C2=NN(c3ccccc3)C(c3ccco3)C2)cc1 (stereo not given) | -9% | ? | 3.5µM* | ? | nt
O=[N+]([O-])c1cccn2cc(-c3ccc(Br)cc3)nc12 | 10% | -14% | 5µM* | ? | 1%
CC(=O)/C(=C\c1ccccc1F)C(=O)c1ccccc1 | nt | nt | nt | nt | 7%[10 µM]
CN(C1CCCCC1)S(=O)(=O)c1ccc(NC(=O)C2CCCCC2)cc1 | -9% | -28% | -4% | 1.8µM* | -33%[10 µM]
Oc1c(Cl)cc(Cl)cc1C=Nc1cc(C(F)(F)F)ccc1N1CCc2ccccc2C1 | ? | -28% | 28µM* | 6%[9.22 µM] | -15%[10 µM]
c1ccc(-c2cn(-c3ccccc3)c3[n+]2CCS3)cc1 | -5% | 4% | 2% | ? | -48%
COC(=O)C(C(C)=O)C(NC(=O)NCc1ccccc1)c1ccccc1 (stereo not given) | 5%[11.6 µM] | 5%[11.6 µM] | 2%[11.5 µM] | nt | 10%[10 µM]
CC(=O)c1ccc(S(=O)(=O)Nc2ccc(-c3ccc(N4CCCCC4)nn3)cc2)cc1 | 6% | ? | ? | nt | nt
CCOc1ccc2c(c1)-c1c(ssc1=S)C(C)(C)N2C | -2% | 13µM*[quencher] | 14µM* | -19% | 12%
COc1ccc(-c2cc(C)no2)cc1S(=O)(=O)NC1CCC(C)CC1 (stereo not given) | -5% | ? | -12% | nt | nt
O=C1CSC(=Nc2ccccc2)N1Cc1ccccc1 | 7% | -7% | -5% | 4% | ?

Assay outcomes deposited in PubChem by National Center for Advancing Translational Sciences (NCATS).
